# Screening results as filed in PubChem BioAssay.
# Rows were chosen to be rich in hits. Some 12% of all compounds tested hit in one or more screens of this group.
# JMJD2A Tudor: JMJD2A Tudor domain (human) inhibition. O75164. AlphaScreen JMJD2A-Tudor / H3K4me3 peptide binding. Potency, µM (titrated, usually from 114 µM), hits mostly inhibitors. 390,000 tested, 4.4% active; also: nearly all actives have a fitted effect of over 50% in size
# PI5P4Ka inh: PI5P4K alpha (human) kinase inhibition. P48426. PI5P4Kalpha enzyme, ADP-Glo luminescence, 60 min; active compounds read low. max response, %. 330,000 tested, 1.2% active. AID 652105; active = max response of -50% or lower; inconclusive = between -30% and -50%; inactive = -30% or higher; also: value at the top dose of about 77 µM
#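 ADP-Glo luminescence end-point read after a 60 min room-temperature kinase reaction of PI5P4Kalpha plus substrate, initiated with ATP at 5 microM final. Buffer: 0.038 M HEPES pH 7.4, EGTA, 0.1% CHAPS, 5% DMSO.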
# PLK1 PBD block: blocks phosphopeptide binding to human PLK1 polo-box domain. P53350. Plk1 PBD binding of FITC phosphopeptide, fluorescence polarization. Potency, µM, most hits filed as inhibitors. 360,000 tested, 2.8% active. AID 720504; also: series mostly up to about 57 µM; nearly all actives have a fitted effect of over 65% in size
# Target sequence (P53350 whole entry, looked up, the tested form may be a part): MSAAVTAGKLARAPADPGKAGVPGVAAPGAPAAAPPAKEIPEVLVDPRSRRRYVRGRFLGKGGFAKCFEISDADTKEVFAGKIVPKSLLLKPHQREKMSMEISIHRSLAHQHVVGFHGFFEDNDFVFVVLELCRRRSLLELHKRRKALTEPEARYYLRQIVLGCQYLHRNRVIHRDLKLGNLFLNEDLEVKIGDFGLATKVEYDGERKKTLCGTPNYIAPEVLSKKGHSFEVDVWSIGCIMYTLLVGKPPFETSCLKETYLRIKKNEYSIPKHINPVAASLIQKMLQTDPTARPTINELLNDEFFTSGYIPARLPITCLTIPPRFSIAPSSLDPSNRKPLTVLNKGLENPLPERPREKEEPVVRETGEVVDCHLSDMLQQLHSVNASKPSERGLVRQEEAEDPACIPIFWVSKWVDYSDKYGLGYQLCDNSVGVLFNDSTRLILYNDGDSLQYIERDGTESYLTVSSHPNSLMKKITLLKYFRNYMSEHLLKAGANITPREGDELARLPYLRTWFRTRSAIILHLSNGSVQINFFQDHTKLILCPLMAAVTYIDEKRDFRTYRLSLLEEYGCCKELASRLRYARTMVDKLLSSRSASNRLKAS
# G9a block: blocks human histone lysine methyltransferase G9a | G9a H3K9 monomethylation, AlphaScreen, 2 h | Q96KQ7 | Potency, µM (doses to about 102 µM), most hits filed as inhibitors | AID 504332 | 350,000 tested, 8.8% active; also: nearly all actives have a fitted effect of over 75% in size
#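 AlphaScreen detection with an anti-monomethyl H3K9 antibody quantified product after a 2 h room-temperature reaction containing 500 nM biotinylated H3K9 peptide, 20 µM SAM and 20 nM enzyme, which had been preincubated 15 min with compound.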
# BAZ2B block: blocks human BAZ2B | 360,000 tested, 4.4% active | Potency, µM (top dose mostly 114 µM), hits mostly inhibitors | Q9UIF8 | AlphaScreen BAZ2B-H3K14Ac peptide displacement; also: nearly all actives have a fitted effect of over 60% in size
#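 Inhibition is scored as reduced AlphaScreen emission. The BAZ2B/b-H3(5-23)K14Ac complex (50 nM each) in PBS pH 7.4, 0.01% Tween-20 meets compound (up to 110 uM) for 30 min at RT before bead addition.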
# HP1b chromo inh: inhibitors of HP1-beta chromodomain binding to methylated histone tails. P83916. AlphaScreen HP1-beta / biotin-H3K9me3 peptide binding. Potency, µM (top dose mostly 114 µM), most hits filed as inhibitors. 390,000 tested, 0.56% active. AID 540317; also: nearly all actives have a fitted effect of over 70% in size
#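 HP1-beta protein (50 nM final) preincubated 30 min at room temperature with biotinylated H3(1-18)K9me3 peptide (50 nM) in PBS pH 7.4, 0.01% Tween-20, then compound added for 30 min. AlphaScreen streptavidin donor/nickel chelate acceptor beads (10 ug/mL final), 30 min dark, luminescence read.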
# A number is an active result; – = inactive; ? = inconclusive; · = no result shown; ! = a repeat was not active; [ ] = another dose, or the depositor's remark. Unless noted, calls follow the shape of the dose curve; as a rule, active = well fitted curve in the direction sought with a large enough effect; inconclusive = small, poorly fitted or top-dose-only effect, or another doubt; inactive = no such curve, though single readings can be large; an effect the other way counts as inactive or inconclusive.
SMILES,JMJD2A Tudor,PI5P4Ka inh,PLK1 PBD block,G9a block,BAZ2B block,HP1b chromo inh
CCC1CC(/C(C)=N/NC(N)=O)OC1=O (stereo not drawn),–,–,–,–,–,–
Cc1ccc(NC(=O)CCNS(=O)(=O)c2ccc3c(c2)CCN3C(=O)C2CC2)c(Cl)c1,–,·,·,–,–,–
CCN1CCN(c2nc(Nc3cccc(OC)c3)nc(N)c2[N+](=O)[O-])CC1,?,–,–,–[2.33 µM],–,–
CN(C)S(=O)(=O)c1cccc(NC(=O)CNCc2ccccn2)c1,28.2µM,–,–,·,20µM,–
CCC(C)Cn1c(/C=C/c2ccccc2)nc2ccccc21 (stereo not drawn),–,·,·,–,–,–
OCC1(CC2CCCCO2)CCN(C/C=C/c2ccccc2)CC1 (stereo not drawn),–,–,–,–,–,–
Cc1ccc(NC(=O)CCSc2nc(-c3ccco3)cc(C(F)(F)F)n2)cc1F,–,·,·,–,–,–
c1cc(CNc2ccc3c(c2)OCO3)ccn1,?,–,–,35.5µM,?,–
Cc1c(C(=O)O)c(O)cc2c1C(=O)c1c(O)c([C@@H]3O[C@H](CO)[C@@H](O)[C@H](O)[C@H]3O)c(O)c(O)c1C2=O,25.1µM,?,–,·,·,?
O=C(OCC(=O)N1CCCc2ccccc21)c1ccc(C(F)(F)F)cc1,–,–,–,–,–,–
CC(=O)c1cc(CN2CCN(CCC(C)C)C(CCO)C2)cs1 (stereo not drawn),–[11.4 µM],–,21µM,·,–,–
Cc1cc(C)n2c(SCC(=O)Nc3ccccc3C#N)nnc2n1,–,?,–,–[12.7 µM],–,–
CCOCCCNCc1ccc(OCCC(C)C)c(OC)c1,?,–,–,?,56µM,–
Cc1ccc2nsnc2c1N(S(C)(=O)=O)S(C)(=O)=O,–,–,–,–,–,–
N#Cc1ccc(OCc2cccc(S(=O)(=O)N3CCOCC3)c2)cc1,–,–,–,–,–,–
Cc1cccn2c(=O)c3cc(C#N)c(=N)n(CCCN4CCOCC4)c3nc12,–,–,–,·,·,–
Cc1ccsc1/C=N/N1CCN(Cc2ccccc2)CC1,56µM,–,21µM,32µM,?,?
C=CCC1CCCC(=O)N2CC[C@H](O)C12 (stereo partly drawn),–,–,–,79.4µM!,–,–
Cn1cccc1C(=O)N1CCC[C@@]2(CCN(c3ncccn3)C2)C1,·,·,·,–[12.7 µM],·,·
Oc1ccc(C(c2nnnn2C2CCCC2)N2CCc3ccccc3C2)cc1 (stereo not drawn),–[11.4 µM],–,23.8µM,4.47µM,56.2µM,–
CCN(CC)CCCC(C)NC(=O)c1cccc(S(=O)(=O)N2CCc3ccccc32)c1 (stereo not drawn),–,–,–,45µM,–,–
Cc1ccccc1NC(=O)c1c(NC(=O)c2ccncc2)sc2c1CCC(C(C)(C)C)C2 (stereo not drawn),?,·,·,18µM,–,–
Cc1ccc(C)c(N2CCN(C(=O)C3CCN(c4nc(-c5ccc(C(C)C)cc5)no4)CC3)CC2)c1,–,·,·,–,–,–
O=C(O)CCCN1C(=O)/C(=C/c2ccc(-c3nc4ccccc4s3)o2)SC1=S,10µM,?,?,?,10µM,16µM
CCOC(=O)COc1ccc2c3c(c(=O)oc2c1C)CCC3,–,–,–,–[12.7 µM],–,–
SMILES,JMJD2A Tudor,PI5P4Ka inh,PLK1 PBD block,G9a block,BAZ2B block,HP1b chromo inh
CN(C)c1ccc(NC(=O)CCN2CCN(c3ccccn3)CC2)cc1,–,–,–,50µM,–,–
CCc1ccc(NC(=O)c2cc3c([nH]c2=O)CC(C)(C)CC3=O)cc1,–,·,·,–,–,–
COCCN(Cc1ccc(F)cc1)C(=O)c1cc2ccccc2oc1=O,–,–,–,–,–,–
C/C(=N\Nc1nc2ccccc2s1)c1cccs1,?,–,–,–,?,–
NC(=O)Cn1cnc2c(nnn2-c2ccc(F)cc2)c1=O,?,–,26.7µM,–,–,–
Cc1ccc2c(c1)C(=C(C#N)C#N)C(=O)N2CCN1CCOCC1,–,–,12µM,·,–,–
CCOC(=O)CSc1n[nH]c(-c2cccnc2)n1,–,–,–,–,–,–
COc1ccc(C(=O)C[n+]2cn(C(F)F)c3ccccc32)c(F)c1,–,?,13µM,?,·,–
Cc1ccc2[nH]c(=O)c(C(c3nnnn3C(C)(C)C)N3CCN(C(=O)c4ccco4)CC3)cc2c1 (stereo not drawn),–,·,–,–[0.501 µM],–,–
COc1cc(/C=C2/C(=O)NN(c3ccccc3)C2=O)cc(Br)c1O,?,-55.1,–,39.8µM,?,–
O=C(NNc1cc(Cl)cc(Cl)c1)c1cccs1,–,–,–,28µM,–,–
Cc1ccc(C(=O)NCCCNc2ccccc2[N+](=O)[O-])cc1,89µM,–,–,56µM,?,–
O=C(Nc1ccccc1)c1ccc(S(=O)(=O)N2CCOCC2)cc1,–,–,–,–[12.7 µM],–,–
CC(C)c1nn2c(N)c(/C=C3\C=Nc4ccccc43)c(=O)nc2s1,–,–,–,–,–,–
c1ccc2c(c1)Sc1cnccc1N2CC1CO1 (stereo not drawn),·,–,–,·,·,·
Cc1cc(CNCCN(C)C)c(C)n1-c1cc(S(=O)(=O)N2CCOCC2)ccc1N1CCCC1,8.91µM,–,–,·,·,–
O=C(OCc1cn([C@H]2CN(C(=O)C3CCCCC3)[C@@H](c3ccc(Cl)cc3)C[C@@H]2O)nn1)c1ccccc1,·,–,–,·,·,·
Cc1[nH][nH]c(=O)c1C(c1c(C)[nH][nH]c1=O)c1cn(Cc2ccccc2Cl)c2ccccc12,?,–,?,14µM,?,?
O=C(CN1C(=O)/C(=C2/SC(=S)N(CCS(=O)(=O)O)C2=O)c2ccccc21)Nc1cccc(C(F)(F)F)c1,13µM,-59,11µM,·,·,10µM
COc1ccccc1CC(NC(C)=O)C(=O)NC1CCN(S(=O)(=O)c2ccccc2)CC1 (stereo not drawn),–,–,–,–,–,–
CCc1ccc(NC(=O)c2cnc3sc(N4CCCC4)nn3c2=O)cc1,–,·,·,–,–,–
COc1ccc(/C(C)=N/NC(=O)c2ccccc2OCc2ccccc2)c(OC)c1,18µM,?,19µM,–,–,–
COc1ccc(NC(=O)C(=O)NCC2(c3ccccc3)CCCC2)c(OC)c1,–,·,·,–,–,–
CC(CNC(=O)c1csc2c1CCCCC2)c1ccccc1 (stereo not drawn),–,·,·,–,–,–
C/C(=N\NC(=O)c1cc(-c2ccc(C)s2)[nH]n1)c1ccncc1,–,–,–,–,–,–
SMILES,JMJD2A Tudor,PI5P4Ka inh,PLK1 PBD block,G9a block,BAZ2B block,HP1b chromo inh
CCOCc1[nH]c(=S)[nH]c(=O)c1Cc1ccc(OCC(C)C)cc1,50µM,?,24µM,–,–,–
O=C(CSc1ccc(Br)cc1)Nc1cccc(S(=O)(=O)N2CCOCC2)c1,–,–,5.97µM,–,–,–
O=[N+]([O-])c1nn(-c2ccc(Cl)cc2)n(O)c1=NCc1ccccc1Cl,–,–,–,?,?,–
Cc1ccc(-c2n[nH]c(=O)c3ccccc23)cc1S(=O)(=O)NCC1CCCO1 (stereo not drawn),–,–,–,–,–,–
COc1ccc(CN2C(=O)c3cccnc3C2=O)cc1S(=O)(=O)NCc1ccc(C)cc1,–,–,–,–,79µM,–
CN1CCN(NS(=O)(=O)c2cccs2)CC1,–,–,9.5µM,1.4µM,–,–
COc1ccc(Cc2nnc(N/N=C/c3ccc(O)cc3O)[nH]c2=O)cc1OC,14.1µM,?,–,–,5.01µM,–
O=S(=O)(Nc1ccc(Br)cc1)c1cccc(NS(=O)(=O)c2cccs2)c1,–,–,–,·,·,–
